Test results from ChEMBL document CHEMBL3988442, “University of Dundee, Small-Polar-MMV Screening Library” (2021).
Among all 48,000 compounds or so, about 13,000 (27%) showed an effect of 50% or more. This is one part of the list.

Test system: Wolbachia pipientis
Assay: Anti-Wolbachia Cell-Based Screen
Type: functional
Set-up: scale not given: in the data most compounds retested in dose-response had high values
Conditions: 5 µM

SMILES | Percent Effect [%]
Cc1cc(C)n(NC(=O)c2ccccc2C)c(=O)c1 | 92.68
O=C(c1ccccn1)N1CCc2ncnc(-c3ccncc3)c2CC1 | 88.26
O=C(O)Cn1nc(C2CC2)c2c(-c3cccs3)ccnc21 | 125.7
O=C(C1CCOCC1)N1C[C@@H]2C[C@@H](c3nc(C4CC4)cs3)O[C@@H]2C1.O=C(O)C(F)(F)F | 2.3
CC1CCCN(CCNC(=O)c2ccn(-c3ccccc3)n2)C1 (stereo unspecified) | -2.104
CC(C)[C@H]1CN(c2cnccn2)C[C@@H]1NC(=O)C1(C#N)CCOCC1 | 90.9
CN(C)C(=O)c1ccc(OC2CCCC2)cc1 | 1.251
CC(C)N(C)C(=O)C1=NOC2(CCN(C(=O)c3ccccn3)C2)C1 (stereo unspecified) | 12.65
Cc1ccc(CC(=O)N2CCOC(c3nc(C)n[nH]3)C2)cn1 (stereo unspecified) | 12.26
CC(C(=O)N1CCCN(c2ccc(C#N)cc2)CC1)n1ccnc1 (stereo unspecified) | -8.735
O=C(C[C@@H]1COC[C@H]2CN(C(=O)c3cccnc3)C[C@@H]12)N1CCOCC1.O=C(O)C(F)(F)F | 132.5
Cn1c(C(F)(F)F)nn(CCNC(=O)Nc2ccccc2F)c1=O | 4.89
O=C1NCC[C@]12CN(Cc1ccoc1)C[C@H]2c1ccccc1 | -11.19
Cc1cc(CN(C)CCC(O)c2ccccc2)no1 (stereo unspecified) | 107.6
Cc1ccc(-c2nc(CN3CCOC(Cn4cccn4)C3)co2)cc1 (stereo unspecified) | 108.6
CC(C)(O)CNC(=O)c1sccc1Br | 4.512
CCOC(=O)c1coc(N2CCN(Cc3ccc(C)cc3)C(=O)C2)n1 | -18.23
COC[C@@H]1CCC[C@@]12CN(C(=O)N(C)C)CCO2 | 101.2
O=C(c1cnco1)N1C[C@@H]2CC[C@H](Oc3cccc(F)c3)[C@@H]2C1 | -6.458
COCCNC(=O)NC1(c2ccccc2F)CC1 | 110
COc1ccc2c(=O)n(CC3CC3)ccc2c1OC | 8.638
CN1CCN(c2ccc(NCc3ccc(OC(F)(F)F)cc3)cn2)CC1 | -13.31

SMILES | Percent Effect [%]
COc1ccc(C(=O)N2C[C@@H](C(=O)O)[C@H](c3ccccc3)C2)c(C)c1 | -5.118
COc1c(CNCCNC(=O)Cc2ccc(F)cc2)c(C)nn1C | -0.8821
Cc1cccc(C2CCCN(C(=O)CN3CCOC3=O)C2)c1 (stereo unspecified) | -2.013
COc1c(C2CCCN2C(=O)c2sc(C)nc2C)c(C)nn1C (stereo unspecified) | 94.35
CCOC(=O)CCCNc1nc(C(C)(C)C)nc2c1cnn2C | 0.3135
O=C(CNC(=O)C1CC1)NCC1CCCC1 | -13.86
CC(C)CC(=O)Nc1c(-c2ccc(F)cc2)ncn1C | 20.71
CCCC(=O)NCc1cc(Br)c(OC)c(OC)c1 | -2.36
CC(C)Cn1[nH]cc/c1=N\C(=O)CN1CCOC(Cn2cccn2)C1 (stereo unspecified) | 19.87
CC(=O)N1CCN(CCNS(=O)(=O)c2c(F)cccc2F)CC1 | 115.2
COc1ncccc1C(=O)N1CCCC1c1c(C)n[nH]c1C (stereo unspecified) | -9.272
O=C(NC1CCCCC1)N1CCC(n2cc(-c3ccccn3)nn2)CC1 | -3.255
Cl.NC(c1ccc(Cl)cc1)c1cccs1 (stereo unspecified) | -4.089
CC1CCCN(c2ccccc2OCC(=O)N2CCOCC2)C1 (stereo unspecified) | -4.736
CCN(C(=O)NCc1ccccc1OC(F)F)C(C)c1cccnc1 (stereo unspecified) | -11.48
CNC(=O)C1CN(c2ccc(F)cc2)CCN1.Cl (stereo unspecified) | 158.3
CCN(Cc1cccc2c1OCO2)C(=O)Nc1cn[nH]c1 | 109.5
CC(C)[C@@H]1CN(c2ccc(C(F)(F)F)cn2)C[C@H]1NS(C)(=O)=O | -16.11
N#Cc1ccc(N2CCN(C(=O)c3cc(C4CC4)[nH]n3)CC2)c(F)c1 | -1.136
CC(=O)N1CCN(Cc2ccsc2)CC2(CC(=O)N(C)C2)C1.O=C(O)C(F)(F)F (stereo unspecified) | 101.7
CCc1nc(CCNC(=O)NC2CCC(=O)N(C)C2)sc1C (stereo unspecified) | -4.769
O=C(O)C(F)(F)F.O=C1[C@H]2CN(CC3CCOCC3)C[C@H]2CN1Cc1cccc(F)c1 | -3.595

SMILES | Percent Effect [%]
Cn1c(Cl)cnc1CN1CCCC1c1ccc2c(c1)OCCO2 (stereo unspecified) | -20.61
CCc1nc(CN2CCCN(C(=O)c3occc3C)CC2)cs1 | 10.15
CC(C)C[C@@H]1N[C@H](C(=O)NCC2CC2)Cc2c[nH]c3cccc1c23 | 1.644
Cn1cc(C(=O)Nc2cccc(F)c2)ccc1=O | 0.158
Cn1cnc2c1CCN(Cc1cccc(C(N)=O)c1)C2 | -6.228
CC(NC(=O)NCCCNS(C)(=O)=O)c1ccncc1 (stereo unspecified) | 0.1158
CCc1nc(CC(=O)N2CCCC2c2c(C)nn(C)c2OC)cs1 (stereo unspecified) | 118.7
CSc1ccc(NC(=O)NCC(O)C(C)C)cc1F (stereo unspecified) | -14.41
CC(C)c1nnc2n1CCN(C(=O)COc1ccc(C(N)=O)cc1)C2 | -6.982
CCC(=O)N1CCc2[nH]cnc2C12CCN(CC1CCOC1)CC2 (stereo unspecified) | -0.5236
CN(C)C(=O)N1CCCC(C(=O)N(C)CCCc2cnn(C)c2)C1 (stereo unspecified) | 4.306
COc1ccc(C(=O)N2CCCC(C)C2)cc1F (stereo unspecified) | 8.733
Cn1ccnc1-c1noc(NCc2ccc(Cl)cc2)n1 | 9.491
CCn1c(Cn2cccn2)nnc1C1CCN(Cc2ccc(C)o2)CC1 | 4.312
O=C(NCC1CCC2(CC1)OCCO2)c1cccc(-n2cccn2)c1 | 116.2
Cc1n[nH]cc1CNCC1(c2cccc(F)c2)CCOCC1.Cl | 8.493
Cc1ccc(CC(=O)N2CCCn3nnc(Cn4cccn4)c3C2)cc1 | -8.474
CN(C)CC(=O)N1CCc2sc(C(=O)N3CCOCC3)cc21 | 66.53
Cn1cnc2c1CCN(Cc1csc(-c3ccsc3)n1)C2 | 1.661
COc1ccc(C[C@H]2CN(Cc3ccoc3)CC[C@H]2OC)cc1.O=C(O)C(F)(F)F | 63.46
Cc1nn(C)c(N(C)C)c1CNCCNS(C)(=O)=O | -8.307
O=C(C1CCC1)N1CCO[C@H]2[C@H](OCCCn3cccn3)CC[C@@H]21.O=C(O)C(F)(F)F | 102.2

SMILES | Percent Effect [%]
COCCNC(=O)N1CCN(C(C)C(=O)NC2CCCC2)CC1 (stereo unspecified) | -10.58
O=C1CCC2(CCCN(C(=O)Cc3cccs3)C2)N1 (stereo unspecified) | -20.18
CC(NC(=O)C(C)(C)C#N)c1ccc(OCC2CC2)c(F)c1 (stereo unspecified) | 5.136
NC(=O)C1CN(C(=O)Nc2ccccc2SC2CCCC2)CCO1 (stereo unspecified) | 100
CCCC(=O)NC1CCCN(Cc2cccs2)C1 (stereo unspecified) | 90.44
O=C(C1CCOC1)N1CCC2(CC1)Cc1ccccc1CNC2=O (stereo unspecified) | -36.36
Cc1ccccc1-n1cc(-c2ccnc(NC(CO)C(C)C)n2)cn1 (stereo unspecified) | -0.3825
C/C(=C/c1ccccc1)CNCc1cccc(C(N)=O)c1 | -6.417
O=C(c1ccc[nH]1)N1CCCC2(CCN(c3ccsc3)C2=O)C1 (stereo unspecified) | -3.1
COc1ccc(-c2nc(CCNCc3ccncc3)co2)cc1 | 89.2
Cc1ccccc1C(CC(=O)NCc1n[nH]c(N)n1)c1ccccc1 (stereo unspecified) | -7.585
CC(=O)NCc1noc2c1CN(Cc1ccsc1)CC2 | -0.8794
CCCS(=O)(=O)N1CCC2(CN(c3cnn(C)c3)C(=O)CN2C)C1.O=C(O)C(F)(F)F (stereo unspecified) | -3.589
CN(C)C[C@@H]1C[C@@H]2CN(C(=O)Cc3cccs3)CC[C@@H]2N1C | 87.94
Cl.NCC(=O)N1CCCC1c1n[nH]cc1-c1ccccc1F (stereo unspecified) | 132.3
CC(C)Oc1ncccc1CNC(=O)N1CCC1c1ccccc1 (stereo unspecified) | -10.96
CN(C)C(=O)N1CC(=O)NCC12CCN(C(=O)c1ccco1)C2 (stereo unspecified) | -32.82
CCCN(Cc1cnn(C)c1)S(=O)(=O)c1ccc(F)c(C#N)c1 | 88.2
CN(Cc1cc(Br)cn1C)C(=O)c1cccnc1 | -11.61
Cc1cc(=O)[nH]c(NCCNC(=O)C(c2ccc(F)cc2)N(C)C)n1 (stereo unspecified) | 1.725
Cc1cnc(CN2CCOC(Cn3nc(C)nc3C)C2)cn1 (stereo unspecified) | 1.014
CC(C)n1ncc2c1NC(=O)C(C#N)C21CCCCC1 (stereo unspecified) | 14.23

SMILES | Percent Effect [%]
CC(=O)N1CCC2(CC1)CC[C@@]1(C(=O)N(C)C)CN(S(C)(=O)=O)C[C@@H]21 | -18.69
CCOCC1CC2(CCN(C(=O)C3CCSCC3)CC2)CO1 (stereo unspecified) | -12.12
O=C(NC(C1CC1)C1CC1)c1cccc[n+]1[O-] | 1.029
CCOc1cccc(C2CC(=O)NCc3nc(N)sc32)c1 (stereo unspecified) | 2.31
Cc1nc(CN2C[C@@H]3CN(C(=O)c4ccoc4C)C[C@@H]3C2)cs1 | 104.4
Cc1ccccc1CSc1nc(N)cc(N2CC[C@@H](O)C2)n1 | 2.755
O=C(O)C(F)(F)F.O=C(c1cscn1)N1CCc2c(COCC3CC3)cncc2C1 | 89.35
Cc1cccc(N2CCC(N3CCC4(CN(C)C(=O)O4)C3)CC2)c1C (stereo unspecified) | 10.35
Cc1nc(C(=O)N2CCC(c3cc(CCO)n(C)n3)C2)co1 (stereo unspecified) | 113
Cc1cccc(S(=O)(=O)N2CCCc3c(c(=O)n(C)n3C)C2)c1 | -4.559
CCSc1ccc(C(=O)N2CCCCC2C(=O)NC(C)(C)C)cn1 (stereo unspecified) | 116.3
CC(C)c1nn(C)c(N(C)C)c1CNCc1cccc(CN(C)C)c1.Cl | -0.8074
CN(C)c1ncc(I)c(C2CCCCN2S(C)(=O)=O)n1 (stereo unspecified) | 26.22
CC(C)c1ncc(C(=O)N(C)c2ccc(Br)cn2)s1 | 0.7212
O=C(C1=NN(Cc2ccccc2)c2ccccc2S1(=O)=O)N1CCCC1 | 25.7
CC(C)(N)CN1CCC(c2nnc(CN3CCCC3)n2C2CC2)CC1 | -7.57
O=C(Nc1ccc(Cl)cn1)C1CCN(CCc2ccccn2)CC1 | 5.331
Cc1ccc2c(n1)N(Cc1csc(C)n1)CCN(C1CCOC1)C2.O=C(O)C(F)(F)F.O=C(O)C(F)(F)F (stereo unspecified) | 9.97
